The results in this text go back to PubChem BioAssay (Tox21).

Where “and” joins values, the source holds several entries; their conditions need not be identical. Equal values may be shown once. Unmarked numbers belong to inactive results. Records with an inconclusive call do not appear. Calls of active or inactive are those of the source. The call rests on the fitted dose curve.

Assay [1] addresses Acetylcholinesterase (Homo sapiens) (UniProt P22303). In words: Acetylcholinesterase (AChE) small molecule antagonists: colormetric cell-based qHTS assay (AID 1347395). Further: nearly all actives have a fitted effect of over 30% in size. Further: potency means the concentration at half of the fitted maximal effect. The method in brief: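 Homogeneous whole-cell format. SH-SY5Y cells seeded overnight, dosed with compound (30 min, 37 C, 5% CO2), then given DTNB/acetylthiocholine cocktail for 90 min at 37 C; colorimetric signal.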
(In qHTS, concentration-response curves come from the screen itself.)

Assay [2] has the same target. In words: Acetylcholinesterase (AChE) small molecule antagonists: enzyme-based qHTS assay (AID 1347397). Further: nearly all actives have a fitted effect of over 55% in size. Further: potency means the concentration at half of the fitted maximal effect. Particulars: Potency: AChE enzyme activity inhibition; outcome: AChE enzyme activity inhibition. In outline: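 Recombinant human AChE, dispensed at 50 mU/mL, was preincubated with Tox21 10K compounds or DMSO vehicle for 30 min at room temperature. DTNB plus acetylthiocholine was then added, and thiocholine was measured colorimetrically after a further 10 min.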

The target is the same in assay [3]. Briefly: Acetylcholinesterase (AChE) small molecule antagonists: fluorescence cell-based qHTS assay (AID 1347398). Further: nearly all actives have a fitted effect of over 50% in size. Further: potency means the concentration at half of the fitted maximal effect. The conditions noted are these: Potency: AChE activity; outcome: AChE activity. In outline:
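Human SH-SY5Y cells were plated overnight at 37 C, exposed to compound for 30 min at 37 C, 5% CO2, then given acetylthiocholine plus Thiolite Green for 40 min at room temperature; thiocholine fluorescence (Ex/Em 490/520 nm) reports endogenous AChE activity.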

Assay [4] shares this target. Briefly: Acetylcholinesterase (AChE) small molecule antagonists: enzyme-based qHTS assay with human liver microsomes (AID 1347399). Further: nearly all actives have a fitted effect of over 60% in size. The conditions noted are these: Potency: qHTS inhibition; outcome: qHTS inhibition. In outline:
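Recombinant human AChE (50 mU/mL in the enzyme mix) and human liver microsomes (0.25 mg/mL final) were preincubated with compound and NADPH (0.25 mg/mL final) for 30 min at 37 C. Acetylthiocholine/DTNB was then added; thiocholine was read colorimetrically after 10 min at room temperature.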

Sequence of Acetylcholinesterase (Homo sapiens) (P22303 whole entry, looked up): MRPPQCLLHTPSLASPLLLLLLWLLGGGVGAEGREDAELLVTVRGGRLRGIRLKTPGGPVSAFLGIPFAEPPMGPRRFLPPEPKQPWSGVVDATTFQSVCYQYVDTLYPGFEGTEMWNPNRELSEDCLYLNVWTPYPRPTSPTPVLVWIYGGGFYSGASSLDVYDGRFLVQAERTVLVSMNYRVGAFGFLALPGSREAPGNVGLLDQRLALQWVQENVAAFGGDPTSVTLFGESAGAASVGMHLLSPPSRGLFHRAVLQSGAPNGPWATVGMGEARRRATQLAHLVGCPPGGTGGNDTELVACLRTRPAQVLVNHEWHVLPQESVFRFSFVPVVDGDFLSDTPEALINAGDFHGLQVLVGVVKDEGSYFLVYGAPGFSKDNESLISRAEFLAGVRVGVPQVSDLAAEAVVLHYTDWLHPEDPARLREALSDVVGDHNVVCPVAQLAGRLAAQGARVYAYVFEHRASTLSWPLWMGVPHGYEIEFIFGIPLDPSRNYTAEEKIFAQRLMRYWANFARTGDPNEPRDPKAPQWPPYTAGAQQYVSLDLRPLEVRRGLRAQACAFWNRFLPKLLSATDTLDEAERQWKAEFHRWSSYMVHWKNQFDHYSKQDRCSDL

For `O=C(O)c1cc(-c2ccccc2)nc2ccccc12`, the Potency entry in assay [1], in assay [2], in assay [3] and in assay [4] was “inactive” throughout.
Turning to `CCc1cc(C(C)(C)C)c(O)c(C(C)(C)C)c1`, the Potency entry in assay [1], in assay [2], in assay [3] and in assay [4] was “inactive” in each case.
Consider `Nc1nnnn1-c1ccccc1`, for which the Potency result in assay [1], in assay [2], in assay [3] and in assay [4] was “inactive” throughout.
For the compound `CCCCCCCCCCCCCOS(=O)(=O)O`, the Potency result in assay [1], in assay [2], in assay [3] and in assay [4] was “inactive” each time.
For the compound `CC(=O)c1c(C)c([N+](=O)[O-])c(C(C)(C)C)c([N+](=O)[O-])c1C`, the Potency in assay [1] was 79.6 µM (active). Moreover, the Potency entry in assay [2], in assay [3] and in assay [4] was “inactive” each time.
Consider `Sc1nc(S)nc(S)n1`, for which the Potency result in assay [1], in assay [2], in assay [3] and in assay [4] was “inactive” throughout.
Regarding `CCCCCCCC/C=C\CCCCCCCC(=O)OCCOC(=O)CCCCCCC/C=C\CCCCCCCC`, the Potency result in assay [1], in assay [2], in assay [3] and in assay [4] was “inactive” in each case.
On to `CC(C)(C)c1cccc(C(C)(C)C)c1O`, for which the Potency result in assay [1], in assay [2], in assay [3] and in assay [4] was “inactive” throughout.
As to `c1ccc2c(c1)[nH]c1ccccc12`, the Potency result in assay [1], in assay [2], in assay [3] and in assay [4] was “inactive” each time.
For `CCCCCC(=O)O`, the Potency entry in assay [1], in assay [2], in assay [3] and in assay [4] was “inactive” each time.
In the case of `CC(C)CC(=O)OCc1ccccc1`, the Potency entry in assay [1], in assay [2], in assay [3] and in assay [4] was “inactive” in each case.
Consider `Cc1ccc(-c2ccccc2C#N)cc1`, for which the Potency entry in assay [1], in assay [2], in assay [3] and in assay [4] was “inactive” each time.
With `C=CCc1ccc(OC)c(OC)c1`, the Potency result in assay [1], in assay [2], in assay [3] and in assay [4] was “inactive” each time.
For `Cc1ccc(C(C)(C)O)cc1`, the Potency result in assay [1], in assay [2], in assay [3] and in assay [4] was “inactive” each time.
In the case of `Cc1c(C)c2c(c(C)c1O)CCC(C)(COc1ccc(CC3SC(=O)NC3=O)cc1)O2` (stereo not given), the Potency result in assay [1], in assay [2], in assay [3] and in assay [4] was “inactive” throughout.
For `O=C=NCC1CCCC(CN=C=O)C1` (stereo not given), the Potency entry in assay [1], in assay [2], in assay [3] and in assay [4] was “inactive” throughout.
Turning to `O=C(NC(Cc1cc(=O)[nH]c2ccccc12)C(=O)O)c1ccc(Cl)cc1` (stereo not given), the Potency result in assay [1], in assay [2], in assay [3] and in assay [4] was “inactive” throughout.
For `O=C(O)c1ccc(O)cc1`, the Potency entry in assay [1], in assay [2], in assay [3] and in assay [4] was “inactive” in each case.
Turning to `Nc1ccc(C(=O)Nc2ccccc2N)cc1`, the Potency entry in assay [1], in assay [2], in assay [3] and in assay [4] was “inactive” throughout.
In the case of `CO[C@H]1C=CO[C@@]2(C)Oc3c(C)c(O)c4c(O)c(c5c(c4c3C2=O)=NC2(CCN(CC(C)C)CC2)N=5)NC(=O)/C(C)=C\C=C/[C@H](C)[C@H](O)[C@@H](C)[C@@H](O)[C@@H](C)[C@H](OC(C)=O)[C@@H]1C`, the Potency result in assay [1], in assay [2], in assay [3] and in assay [4] was “inactive” throughout.
Take `NNC(=O)c1ccncc1`: the Potency result in assay [1], in assay [2], in assay [3] and in assay [4] was “inactive” in each case.
As for `O=C(O)c1ccc([N+](=O)[O-])cc1`, the Potency entry in assay [1], in assay [2], in assay [3] and in assay [4] was “inactive” in each case.
Turning to `CC(C)(C)c1n[nH]c(=O)n(N)c1=O`, the Potency result in assay [1], in assay [2], in assay [3] and in assay [4] was “inactive” in each case.
As to `CC(=O)OC[C@H]1O[C@@](COC(C)=O)(O[C@H]2O[C@H](COC(C)=O)[C@@H](OC(C)=O)[C@H](OC(C)=O)[C@H]2OC(C)=O)[C@@H](OC(C)=O)[C@@H]1OC(C)=O`, the Potency entry in assay [1], in assay [2], in assay [3] and in assay [4] was “inactive” in each case.
Take `COCCOCCOCCOCCOCCO`: the Potency entry in assay [1], in assay [2], in assay [3] and in assay [4] was “inactive” throughout.
Regarding `Clc1ccc2cc3ccccc3cc2c1`, the Potency result in assay [1], in assay [2], in assay [3] and in assay [4] was “inactive” each time.
Regarding `CC1(C)CC(N=C=O)CC(C)(CN=C=O)C1` (stereo not given), the Potency entry in assay [1], in assay [2], in assay [3] and in assay [4] was “inactive” in each case.
For the compound `O=C(O)c1c(Cl)ccc(Cl)c1Cl`, the Potency result in assay [1], in assay [2], in assay [3] and in assay [4] was “inactive” each time.
Consider `CCN(CC)CCN`, for which the Potency result in assay [1], in assay [2], in assay [3] and in assay [4] was “inactive” throughout.
With `CC1(C)[C@H]2CC[C@]1(C)[C@H](O)C2`, the Potency entry in assay [1], in assay [2], in assay [3] and in assay [4] was “inactive” in each case.
With `CCC(CO)(CO)CO`, the Potency result in assay [1], in assay [2], in assay [3] and in assay [4] was “inactive” each time.
Take `CCCCCCCC/C=C\CCCCCCCC(=O)OC(CO)CO`: the Potency entry in assay [1], in assay [2], in assay [3] and in assay [4] was “inactive” each time.
Turning to `CC(C)N=C(N)/N=C(\N)Nc1ccc(Cl)cc1`, the Potency entry in assay [1], in assay [2], in assay [3] and in assay [4] was “inactive” each time.
As for `CCCCC(CC)C(=O)OCCOCCOCCOCCOC(=O)C(CC)CCCC` (stereo not given), the Potency entry in assay [1], in assay [2], in assay [3] and in assay [4] was “inactive” each time.
For the compound `CCOC=C(C(=O)OCC)C(=O)OCC`, the Potency entry in assay [1], in assay [2], in assay [3] and in assay [4] was “inactive” each time.
For the compound `CCCC(=O)OCOC(=O)C1=C(C)NC(C)=C(C(=O)OC)C1c1cccc(Cl)c1Cl` (stereo not given), the Potency result in assay [1], in assay [2], in assay [3] and in assay [4] was “inactive” in each case.
In the case of `C[C@@H](C1=C(CCN(C)C)Cc2ccccc21)c1ccccn1`, the Potency entry in assay [1], in assay [2], in assay [3] and in assay [4] was “inactive” in each case.
On to `CCCCCNCCCCC`, for which the Potency result in assay [1], in assay [2], in assay [3] and in assay [4] was “inactive” throughout.
Regarding `CCOC(=O)NNc1ccc(N(CC)CC(C)O)nn1` (stereo not given), the Potency entry in assay [1], in assay [2], in assay [3] and in assay [4] was “inactive” in each case.
For the compound `O=C=NC1CCC(CC2CCC(N=C=O)CC2)CC1` (stereo not given), the Potency entry in assay [1], in assay [2], in assay [3] and in assay [4] was “inactive” throughout.
For the compound `CN(C)Cc1ccccc1O`, the Potency result in assay [1], in assay [2], in assay [3] and in assay [4] was “inactive” throughout.
As to `COC(=O)N[C@H](C(=O)N[C@@H](Cc1ccccc1)[C@@H](O)CN(Cc1ccc(-c2ccccn2)cc1)NC(=O)[C@@H](NC(=O)OC)C(C)(C)C)C(C)(C)C`, the Potency result in assay [1], in assay [2], in assay [3] and in assay [4] was “inactive” throughout.
For `CCCCC1C(=O)N(c2ccccc2)N(c2ccccc2)C1=O`, the Potency result in assay [1], in assay [2], in assay [3] and in assay [4] was “inactive” each time.
For `O=C(O)c1ccccc1C(c1ccc(O)cc1)c1ccc(O)cc1`, the Potency entry in assay [1], in assay [2], in assay [3] and in assay [4] was “inactive” throughout.
Take `CC(C)c1ccc(C(C)C)cc1`: the Potency entry in assay [1], in assay [2], in assay [3] and in assay [4] was “inactive” each time.
As for `C/C(=N\O)c1ccc(OCC(=O)N2CCCCC2)cc1`, the Potency result in assay [1], in assay [2], in assay [3] and in assay [4] was “inactive” throughout.
As to `Nc1nc(Cl)cc(Cl)n1`, the Potency entry in assay [1], in assay [2], in assay [3] and in assay [4] was “inactive” each time.
`CN/C(=C\[N+](=O)[O-])NCCSCc1csc(CN(C)C)n1`: the Potency was 11.2 µM (active) and 13.8 µM (active) in assay [1]; 35.6 µM (active) and 27.5 µM (active) in assay [2]; 35.6 µM (active) in assay [3]. Further, the Potency entry in assay [4] is “inactive”.
Regarding `CCOC(=O)COc1ccc(C)cc1`, the Potency entry in assay [1], in assay [2], in assay [3] and in assay [4] was “inactive” in each case.
`O=C(NCCc1c[nH]c2ccccc12)c1cccnc1`: the Potency result in assay [1], in assay [2], in assay [3] and in assay [4] was “inactive” in each case.
On to `CC(=O)OCC(=O)[C@@]1(O)CC[C@H]2[C@@H]3CCC4=CC(=O)CC[C@]4(C)[C@H]3C(=O)C[C@@]21C`, for which the Potency entry in assay [1], in assay [2], in assay [3] and in assay [4] was “inactive” each time.
With `COC(=O)/C=C\C(=O)OC`, the Potency entry in assay [1], in assay [2], in assay [3] and in assay [4] was “inactive” in each case.
In the case of `Cc1ccc2oc(=O)ccc2c1`, the Potency result in assay [1], in assay [2], in assay [3] and in assay [4] was “inactive” throughout.
For `Cc1ccccc1C(=O)Nc1ccc(C(=O)N2CCCC(O)c3cc(Cl)ccc32)c(C)c1` (stereo not given), the Potency entry in assay [1], in assay [2], in assay [3] and in assay [4] was “inactive” throughout.
With `CC1=C(/C=C/C(C)=C/C=C/C(C)=C/C(=O)Nc2ccc(O)cc2)C(C)(C)CCC1`, the Potency result in assay [1], in assay [2] and in assay [4] was “inactive” throughout. The Potency in assay [3] is 13.8 µM (active).
On to `COc1cc([C@H]2Oc3cc([C@H]4Oc5cc(O)cc(O)c5C(=O)[C@@H]4O)ccc3O[C@@H]2CO)ccc1O`, for which the Potency entry in assay [1], in assay [2], in assay [3] and in assay [4] was “inactive” in each case.
Take `Cc1cccc(C)c1NC(=O)CN1CCCCCC1`: the Potency entry in assay [1], in assay [2], in assay [3] and in assay [4] was “inactive” in each case.
Consider `C[Si]1(C)N[Si](C)(C)N[Si](C)(C)N1`, for which the Potency result in assay [1], in assay [2], in assay [3] and in assay [4] was “inactive” in each case.
As for `CN(C)CCCNCCCN(C)C`, the Potency result in assay [1], in assay [2], in assay [3] and in assay [4] was “inactive” throughout.
In the case of `CC(C)Cc1nccs1`, the Potency entry in assay [1], in assay [2], in assay [3] and in assay [4] was “inactive” throughout.
